High-throughput results (PubChem BioAssay)
Cycloheximide cs: affects cycloheximide protein synthesis inhibition readout, counter-screen; max response, %; actives 12% (n = 300,000); cell reporter, cycloheximide protein synthesis inhibition counterscreen; in the data active = max response mostly above about 13%, no sharp cut-off; inactive = mostly below about 14%; note: read at 38.3 µM for the half of the compounds with a filed dose; 0% is about no effect
Pf growth 96h: P. falciparum growth inhibition at 96 hours; P. falciparum luciferase reporter growth, 96 h; Potency, µM (highest dose often 28.7 µM), for inactives: top-dose activity change, negative = inhibition, actives largely listed as inhibitors; actives 6.9% (n = 320,000); note: potency is the fitted concentration of half-maximal effect; % is set by controls: 0 for no effect and ±100 for the full control effect
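Infected RBCs, 2% Hct / 0.05% parasitemia final; luciferase-reporter P. falciparum; cpd 96 h, 37 C, 5% CO2; luciferase detection reagent; luminescence.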
Shiga inhibitor: inhibitors of Shiga toxin in Vero cells; Vero cells, Shiga toxin protein synthesis inhibition reporter; inhibition, % at 38.7 µM; actives 9.2% (n = 290,000); in the data active = inhibition mostly above about 28%, no sharp cut-off; inactive = mostly below about 43%; note: 0% is about no effect
HCMV antiviral: blocks human cytomegalovirus replication. AID 1259415. HFF cells, HCMV-luciferase reporter, 72 h; active compounds read low. activity change, negative = inhibition, % at 57.5 µM. actives 4.5% (n = 410,000); in the data active = activity change below about -60%; inconclusive = no clear call, values can overlap the other calls; inactive = above about -39%; note: % is set by controls: 0 for no effect and ±100 for the full control effect
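Cell-based, HFFs, 1000 cells/well, 16 h 37C; cpds in DMSO + HCMV-luc, MOI 1 PFU/cell; 72 h 37C; OneGlo luminescence after 5 min RT; norm. to buffer vs Salinomycin 10uM.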
Pf growth 48h: inhibits P. falciparum growth in the first generation, 48 h; Potency, µM (titrated, usually from 28.7 µM), for the others: at the highest dose activity change, negative = inhibition, actives largely listed as inhibitors; P. falciparum luciferase growth in erythrocytes, 48 h; actives 5.9% (n = 310,000); note: potency is the fitted concentration of half-maximal effect; % is set by controls: 0 for no effect and ±100 for the full control effect
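First compound was added to culture medium, then infected red cells at 0.1% parasitemia and 2% hematocrit (final). After incubation at 37 C under 5% CO2, luciferase detection reagent was dispensed and light output recorded.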
The depositor's hits bear a star; i = inactive; u = inconclusive; x = not tested or not shown; + = active, no number; [ ] = another dose, or the depositor's remark. Compounds with a hit are over-represented: about 20% of the library has one in this group of screens. Unless noted, calls come from the whole dose curve; as a rule, active = well fitted inhibition curve with a large enough effect; inconclusive = small, poorly fitted or top-dose-only effect, or another doubt; inactive = no such curve, though single readings can be large or run the other way.

SMILES	Cycloheximide cs	Pf growth 96h	Shiga inhibitor	HCMV antiviral	Pf growth 48h
COc1ccc(-c2cc(OC(=O)c3ccc(Cl)cc3)c3c(C)oc(C)c3c(=O)c2)cc1	x	x	x	20	x
Nc1c(C(=O)N2CCOCC2)oc2ccccc12	18*	u	15	0	12%
O=C(c1cccs1)N(C(=O)c1cccs1)c1ccc(Br)cn1	37*	x	57	1	184%
Cc1cc(C)c(C)c(OCCCCN(C)Cc2ccccc2)c1	-5	13µM*	x	-34	u
O=C(CSc1nc2nn(-c3ccccc3)c(=O)c-2c2n1CCCCC2)NCCc1ccccc1	0	u	-11	-34	u
CCN(CC)C(=O)Oc1ccccc1NC(C)=O	-3	9.3µM*	-2	-8	8%
O=C(Nc1c(C(=O)Nc2ccccc2F)oc2ccccc12)c1cc2ccccc2o1	x	x	x	-36	x
Clc1ccccc1Nc1nc(-c2ccncc2)nc2ccccc12	-5	u	-14	2	13µM*
CC1CCCCC1NC(=O)CN1CCC(NC(=O)c2cccc(F)c2)CC1 (centres undefined)	3	31%	-13	u	-9%
CCN1CCS/C1=C\C=C\C1=[N+](CC)CCS1	-2	63%	11	-104*	0.93µM*
N#Cc1ccc(S(=O)(=O)Nc2ccccc2N2CCOCC2)cc1	x	x	x	-1	x
O=C(CSc1nnc2c(Cl)cc(C(F)(F)F)cn12)NCc1ccc(F)cc1	4	8.3µM*	21	-16	u
COc1ccc(Cl)cc1NC(=O)CC1S/C(=N/N=C2CCCCCC2)NC1=O (centres undefined)	7	13µM*	7	18	u
NC(CC(=O)Nc1ccc(Oc2cc(F)c(F)cc2Br)cc1)C(=O)O (centres undefined)	-4	x	-4	x	x
NNC(=O)c1cccc(COc2ccc(Br)cc2)c1	68*	-53%	149*	57	282%
Cc1ccnc(NC(=O)c2ccc([N+](=O)[O-])s2)c1	60*	7.4µM*	85*	28	u
COC(=O)C(NC(=O)CCc1c(C)nc2c(c(C)nn2-c2ccccc2)c1C)C(C)C (centres undefined)	-3	1%	-10	7	6.6µM*
O=C(CN(c1cccc([N+](=O)[O-])c1)S(=O)(=O)c1ccccc1)N(Cc1ccccc1)Cc1ccccc1	-1	46%	23	-62*	u
OC(c1ccccc1)(c1ccccc1)c1ncc[nH]1	x	0%	x	-33	23%
O=C1c2ccccc2CC1(Cc1ccccc1)Cc1ccccc1	-1	u	6	-25	13µM*
CC[C@H](C)[C@H](NC(=O)[C@H](Cc1ccc(O)cc1)NC(=O)[C@@H]1CCCN1C(=O)[C@@H](N)CCCN=C(N)N)C(=O)N[C@@H](CC(C)C)C(=O)O	-5	x	-2	x	x
CC(=O)c1ccc(N2CCN(C(=O)CCS(=O)(=O)c3ccc4c(c3)oc(=O)n4C)CC2)cc1	x	x	x	28	x
CN1CCN(CCC(=O)N2c3ccccc3Sc3ccc(C(F)(F)F)cc32)CC1	10	11µM*	12	-27	u
CN(Cc1cccs1)C(=O)CN1CCN(S(=O)(=O)c2ccc3c(c2)OCCCO3)CC1	x	8%	x	11	-6%
Oc1ccc(C23CC4CC(CC(C4)C2)C3)cc1O	4	7.4µM*	4	u	5.2µM*
SMILES	Cycloheximide cs	Pf growth 96h	Shiga inhibitor	HCMV antiviral	Pf growth 48h
C=CCn1c(=NC(=O)c2ccc(S(=O)(=O)N3CCCc4ccccc43)cc2)sc2cc(S(N)(=O)=O)ccc21	-5	4.7µM*	-4	26	5.2µM*
O=C(Nc1ccccc1Cl)O/N=C/c1ccncc1	x	x	x	-2	x
CC1CN(C(=S)c2cccc([N+](=O)[O-])c2)CC(C)O1 (centres undefined)	-3	4%	-11	x	-12%
C/C(=N/NC(=O)CNC(=O)c1cccs1)c1ccco1	-3	61%	51*	35	77%
Clc1ccc2[nH]c3c(N4CCC5(CC4)OCCO5)ncnc3c2c1	4	u	3	x	u
Cc1cccc(N(C)C(=O)CCS(=O)(=O)c2ccc3c(c2)oc(=O)n3C)c1	x	x	x	-6	x
CS(=O)(=O)c1ccc(Nc2nccc3[nH]c(-c4ccsc4)cc23)cc1	x	x	x	-9	x
OCCN1CCN(CCCN2c3ccccc3C=Cc3ccccc32)CC1	-5	6µM*	-6	-24	6.7µM*
C(=C\CSc1nnnn1-c1ccccc1)/CSc1nnnn1-c1ccccc1	-7	u	-7	5	u
Cc1c(CCCN)c2ccccc2n1Cc1ccccc1	0	u	-3	-35	u
NC(C(=O)O)C1ON=C(Cl)C1O (centres undefined)	x	x	x	-86*	x
CCCCOc1ccc(/C=N/NC(=O)c2csc(C)c2C)cc1	9	x	24	-21	u
COc1ccc(CN2C(=O)c3cccnc3C2=O)cc1S(=O)(=O)NC1CCCCC1	6	13µM*	-8	-36	22%
O=C(Cc1cccs1)N/N=C/C=C/c1ccco1	26*	u	+	-5	92%
N/C(=N\NC(=O)c1cccs1)c1cc2cc(Cl)ccc2oc1=O	36*	46%	49*	u	32%
COc1cc2c(cc1NC(=O)c1cncc(Br)c1)oc1ccccc12	-2	u	-9	-9	-5%
Cc1ccc(NC(=O)COC(=O)C2CC2C)c(S(=O)(=O)N2CCCCC2)c1 (centres undefined)	-3	u	15	-2	-18%
COc1ccccc1C1(CC(=O)N2CCCCC2)CCOC(C(C)C)C1 (centres undefined)	-5	15µM*	-7	-4	x
O=C(CN1CCN(C(=O)C2CCCO2)CC1)Nc1cc(Cl)ccc1Cl (centres undefined)	5	6%	-12	-38	u
COc1ccc2c(c1O)C(=O)c1ccccc1C2=O	5	84%	1	x	70%
CCOc1ccc(-c2c(C(=O)N/N=C/c3cccc(Br)c3)nnn2-c2nonc2N)cc1	1	2.9µM*	2	-63*	u
O=c1oc(-c2ccc([N+](=O)[O-])cc2)nc2ccccc12	4	u	-10	26	u
CC1Sc2ccc(S(=O)(=O)CCC(=O)Nc3ccccn3)cc2NC1=O (centres undefined)	2	9.3µM*	-3	-8	14%
O=c1c2cc3c(cc2nc2sc(Nc4ccc(F)cc4F)nn12)OCO3	x	x	x	4	x
NC(=O)c1nsc(C(=O)N(CC(=O)NC2CCCCC2)Cc2ccc(F)cc2)c1N	53*	4%	116*	u	36%
O=C(Nc1ccc(NC(=O)c2ccco2)c(Cl)c1)c1ccccc1	47*	50%	79*	18	26%
O=[N+]([O-])c1ccc(CSc2ccccn2)cc1	39*	25%	48	3	x
O=C(CN1CCOCC1)NN=C1CCCCCCCCCCC1	1	-15%	-2	44	11%
